# Results taken from the supplement of paper PMC11150407.
# Screen size: about 3,000 compounds; about 45 (2%) showed an effect of 50% or more. The sample as a whole holds a higher share of strong results than the screen did.
# Tested on: MOLM1 and UCSD/AML1 (averaged)
# Experiment: cell viability relative to DMSO control (POC); higher = less growth inhibition
# Conditions: 1 µM; 72 h
# Experimental: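 Primary viability screen in the 3q26 EVI1-high AML cell lines MOLM1 and UCSD/AML1, compounds at 1 uM for 72 h. ATP CellTiter-Glo read-out given as percent viable over DMSO control (POC), averaged over duplicates. This mapping covers the TimTec NDL-3000 natural derivative library, whose compounds are identified by TimTec catalogue codes (ST...).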
row,Structure (SMILES),cell viability [%]
1,O.O.OCC1CCCN2CCCCC12.[Cl][Cu][Cl] (stereo not given),110
2,CCOC(=O)C1=C(N)Oc2c(c(=O)oc3ccccc23)C1c1ccc(Br)cc1 (stereo not given),93
3,CCOC(=O)C1=C(N)Oc2c(c(=O)oc3ccccc23)C1c1cccc(Br)c1 (stereo not given),103
4,CC(=O)OC1CCC2(C)C3CCC4(C)C(CC[C@]4(OC(C)=O)C(C)OC(C)=O)C3CC[C@H]2C1 (stereo not given in full),109
5,Cc1ccc(C(c2c(O)c3ccccc3oc2=O)c2c(O)c3ccccc3oc2=O)cc1,102
6,CN1C(=O)C(=Cc2ccc3c(c2)OCO3)C(=O)N(C)C1=O,111
7,COCCOC(=O)c1c(C)n(Cc2ccccc2Cl)c2ccc(O)cc12,106
8,CCOC(=O)C1=C(N)Oc2c(c(=O)oc3ccccc23)C1c1ccc(Cl)c(Cl)c1 (stereo not given),37.7
9,OCC1N2CCC(CC2)C1(O)O (stereo not given),32.3
10,CCOC(=O)C1=C(N)Oc2c(c(=O)oc3ccccc23)C1c1ccc(Cl)cc1Cl (stereo not given),104
